# Measurements published in ChEMBL document CHEMBL3988442, “University of Dundee, Small-Polar-MMV Screening Library” (2021).
# Among all 69,000 compounds or so, about 950 (1.4%) showed an effect of 50% or more. The full list was thinned out, with strong results kept by preference.
# Test system: Mycobacterium tuberculosis
# Assay: Cornell M. t heat shock assay; note: in the data most compounds retested in dose-response had high values
# Assay type: functional, organism-based
# Parameters: dose or concentration left out as unconfirmed
row,SMILES,Percent Effect [%]
1,CN[C@H]1CC[C@]2(CC1)CNC(=O)c1cc(C)ccc1O2,-8.947
2,COc1ccc(C[C@H]2CN(Cc3ccoc3)CC[C@H]2OC)cc1.O=C(O)C(F)(F)F,23.61
3,COc1cc(CN2CCCC2)ccc1OC12CCCN(CC1)C2 (stereo not given),-26.73
4,CC(c1ccccc1Cl)N(C)Cc1nc2c(cnn2C)c(=O)[nH]1 (stereo not given),-6.582
5,CC(=O)N1CCCC(c2cccc(-n3ccnc3)n2)C1 (stereo not given),-20.38
6,CN(Cc1cc2n(n1)CCNC2)Cc1n[nH]c2c1CCCCC2,-10.71
7,COC(=O)CNC(=O)CC1COc2ccc(C(=O)N(C)C)cc2N1C (stereo not given),7.778
8,COc1ccccc1N1CCN(C(=O)Cn2nccc2C)CC1(C)C,90.85
9,O=C(O)C(F)(F)F.O=C(c1ccc[nH]1)N1CCn2cc(Cn3cccn3)nc2C1,-0.1806
10,O=S(=O)(NCCNc1ccc(-n2cccc2)nn1)c1ccccc1,100.9
11,CC(C)CCc1nc(CNCC2CCCN2c2cccnn2)cs1 (stereo not given),75.49
12,Cc1ccc(CN(C)C(=O)CN2CCCC2c2cnn(C)c2)o1 (stereo not given),15.31
13,COc1ccc(Cl)cc1CS(=O)(=O)Cc1nc(C2CC2)no1,45.18
14,Cc1nc2c(c(NCc3cc4ccccc4s3)n1)CCNCC2,-9.753
15,CC1(C(=O)N2CCOCC2)CN(Cc2ccccc2F)CCO1 (stereo not given),10.07
16,O=C(O)C(F)(F)F.c1cncc(-c2ccc3c(c2)C2(CC3)CCN(c3nncs3)CC2)c1,12.31
17,COc1cc(C)c(-c2ccc(F)c3c2OC(CN)C3)cc1C (stereo not given),51.67
18,Cc1ccc(C(C)N(C)Cc2nc3c(cnn3C)c(=O)[nH]2)c(C)c1 (stereo not given),-15.24
19,Cc1ccc2c(n1)N(CCn1cccn1)CCN(C1CCOCC1)C2.O=C(O)C(F)(F)F.O=C(O)C(F)(F)F,-10.35
20,CC[C@@H]1N(Cc2ccoc2)CCC[C@]12CCC(=O)N2CCOC.O=C(O)C(F)(F)F,-21.47

row,SMILES,Percent Effect [%]
1,CCc1nc(C)c(CN2CCOC(Cc3cccc4ccccc34)C2)[nH]1 (stereo not given),8.588
2,CCOCCCn1c(NC(=O)c2cc(C)on2)nc2ccccc21,59.74
3,Cc1cc(-n2cncn2)n2ncnc2n1,61.29
4,CCn1ccnc1CN1CCN(CCC(=O)NC2CCCCC2)CC1,24.85
5,Cl.O=C(O)CN1CCC(C(F)(F)F)CC1,11.41
6,O=C(NCCn1ccnc1)c1cccc(Br)c1,24.48
7,CN(C)C(=O)[C@@]12CCO[C@@H]1CCN(Cc1ccc3c(c1)OCO3)C2.O=C(O)C(F)(F)F,4.753
8,CCCNC(=O)NC(=O)CNC(C)(C)c1ccc2c(c1)OCO2,-10.73
9,Cl.O=C(NC1CCCC1)c1ccc(C2CCCNC2)nc1 (stereo not given),-7.361
10,FC1(F)CCN(Cc2ccncc2)CC12CCN(Cc1ccccn1)C2.O=C(O)C(F)(F)F.O=C(O)C(F)(F)F.O=C(O)C(F)(F)F (stereo not given),-15.56
11,Cc1cccnc1NC(=O)C1(n2cnnn2)CCCCC1,10.66
12,O=C(CCN1CCN(c2ccc3nncn3n2)CC1)N1CCCCC1,-7.972
13,O=S(=O)(NCCNc1ccc(-n2cccc2)nn1)c1cccs1,103.8
14,CN(C(=O)NCc1nccn1Cc1ccccc1)C1CC1,-34.67
15,COCc1nc2cc(NCc3ccc(C)o3)ccc2o1,60.09
16,COc1ncc(-c2cc(-c3ccn(C)c3)nc(N)c2C#N)cn1,-43.44
17,Cc1ccc(C(=O)N2CCC3(CCN3Cc3ccc(F)cc3)C2)cn1.O=C(O)C(F)(F)F (stereo not given),99.27
18,FC(F)(F)c1ccccc1CN1CCOC[C@H](Oc2cccnc2)C1,-28.03
19,Cl.O=C(NCc1ccc(Cl)cc1)N1CCN(CC(O)C2CC2)CC1 (stereo not given),7.084
20,Cc1cc(NCCNc2cccnc2)nc(-c2ccccc2O)n1,65.56

row,SMILES,Percent Effect [%]
1,Cl.NC(=O)c1ccc(C2CCCNC2)nc1 (stereo not given),6.817
2,Cc1noc(C)c1CN1C[C@@H]2COC[C@H](C(=O)N3CCCCO3)[C@@H]2C1.O=C(O)C(F)(F)F,10.78
3,CCC(=O)N1CCC2(CC1)CN(CCO)Cc1ccccc12.O=C(O)C(F)(F)F,-19.17
4,Cc1cnn(CC2CCCN2CCc2nc3ccccc3c(=O)[nH]2)c1 (stereo not given),98.35
5,CN(Cc1cccc(F)c1)C(=O)CS(=O)(=O)Cc1ccc(Cl)c(Cl)c1,52.33
6,Cc1nnc(N2CCCC3(CN(Cc4ccc(F)cc4)CCO3)C2)o1.O=C(O)C(F)(F)F (stereo not given),-29.82
7,COCCNc1ncc(-c2cccc(F)c2)c(-c2nccn2C)n1,-4.341
8,CCN(CC)Cc1nc2c(o1)CN(S(=O)(=O)c1cccs1)C2.O=C(O)C(F)(F)F,10.46
9,O=C(N1CCCC1)N1Cc2nccn2CC(CN2CCCC2)C1.O=C(O)C(F)(F)F (stereo not given),-12.61
10,COc1cc(N2C[C@@H]3CC[C@H](C2)N(CC2CCC2)C3=O)ncn1,-13.86
11,NC(=O)NC(=O)CCN1CCN(CC2CC2)c2ccccc21,-11.96
12,Cl.Cl.c1cnc(NCc2cncc3c2CCN(CC2CC2)C3)nc1,-5.572
13,C[C@H]1CN(C(=O)c2ccoc2)C[C@@]12CCN(CCN(C)C)C2=O.O=C(O)C(F)(F)F,-17.94
14,Cc1cccc(CN2C(=O)CC[C@@H]3[C@H]2CCN3Cc2ccc(C)s2)n1.O=C(O)C(F)(F)F.O=C(O)C(F)(F)F,6.515
15,O=C(O)C(F)(F)F.O=C(O)C(F)(F)F.O=C1CC(c2ccncc2)C2(CCN(CC3CC3)CC2)N1 (stereo not given),-16.85
16,CCOCC(=O)Nc1ccc(-n2ccc(C(N)=O)n2)cc1,15.42
17,CC(C)NC(=O)Nc1ccc2c(c1)ncn2CC(=O)NCCN(C)C,-0.1313
18,Cl.Cl.Cn1cc(C(=O)NCc2cncc3c2CCN(c2ccccn2)C3)cn1,-14.06
19,CCc1[nH]c2c(CNc3cncc(C(=O)N(C)C)n3)cc(C)cc2c1C,-0.9488
20,COCC(=O)Nc1nn(Cc2ccc(F)cc2)cc1Cl,-26.17
